Screen size: about 39,000 compounds; about 1,500 (3.8%) were called active. For the sample, actives were picked, then their nearest neighbours and some compounds at random.
Tested on: HSkMC (human skeletal muscle cells)
Test: cytotoxicity call (relative viability < 0.9)
Details: 10 µM

Compound | cytotoxicity call
CC(C)NC(=O)N(C)C[C@@H]1Oc2ccc(NS(=O)(=O)c3ccccc3)cc2C(=O)N([C@H](C)CO)C[C@@H]1C | inactive
C[C@@H]1CCCCO[C@@H](CN(C)C(=O)Cc2ccccc2)[C@H](C)CN([C@@H](C)CO)C(=O)c2cc(NC(=O)C3CCCCC3)ccc2O1 | inactive
CCNC(=O)c1cc2c(c(-c3cccc(-c4cccc(F)c4)c3)n1)[C@@H](CCO)N([S@](=O)C(C)(C)C)C2 | inactive
COc1ccc(C#Cc2ccc([C@@H]3[C@@H](CO)N4CCCCN(S(=O)(=O)c5cn(C)cn5)C[C@@H]34)cc2)cc1 | active
C[C@@H]1CCCCO[C@H](CN(C)C)[C@H](C)CN([C@@H](C)CO)C(=O)c2cc(NC(=O)Nc3cccc4ccccc34)ccc2O1 | inactive
Cc1noc(C)c1NC(=O)Nc1ccc2c(c1)C(=O)N([C@@H](C)CO)C[C@@H](C)[C@H](CN(C)Cc1ccc(Cl)c(Cl)c1)OCCCC[C@H](C)O2 | inactive
O=C(OC[C@H]1O[C@@H](OC(=O)c2cc(O)c(O)c(O)c2)[C@H](O)[C@@H](OC(=O)c2cc(O)c(O)c(O)c2)[C@@H]1O)c1cc(O)c(O)c(O)c1 | inactive
C[C@@H]1CN([C@H](C)CO)C(=O)c2cc(NC(=O)Nc3ccc(C(F)(F)F)cc3)ccc2O[C@@H](C)CCCCO[C@@H]1CN(C)Cc1ccc2c(c1)OCO2 | active
C[C@H]1CN([C@@H](C)CO)S(=O)(=O)c2ccc(Br)cc2O[C@H]1CN(C)C(=O)CCN1CCCCC1 | inactive
O=C(Oc1cccc2cccnc12)c1ccccc1 | inactive
CCS(=O)(=O)Nc1ccc2c(c1)CC(=O)N2 | inactive
C[C@H](CO)N1C[C@H](C)[C@@H](CN(C)C(=O)Nc2cccc3ccccc23)Oc2ccc(NC(=O)Nc3ccc4c(c3)OCO4)cc2CC1=O | active
COCCOC(=O)N1C(=O)[C@@]2(c3cc(C#CC4=CCCCC4)ccc31)[C@H](c1ccc(OCCO)cc1)N1[C@H](c3ccccc3)[C@H](c3ccccc3)OC(=O)[C@H]1[C@@H]2C(=O)N1CCc2cc(OC)c(OC)cc2C1 | inactive
C[C@H]1CN([C@@H](C)CO)C(=O)c2cc(NC(=O)Nc3cccc4ccccc34)ccc2O[C@@H]1CN(C)Cc1ccc(C(=O)O)cc1 | inactive
Cc1noc(C)c1NC(=O)Nc1ccc2c(c1)C(=O)N([C@@H](C)CO)C[C@H](C)[C@@H](CN(C)C(=O)Nc1ccc3c(c1)OCO3)OCCCC[C@H](C)O2 | inactive
C[C@@H]1CN([C@H](C)CO)C(=O)c2cc(NS(=O)(=O)c3ccc(F)cc3)ccc2O[C@@H]1CN(C)Cc1ccc(Oc2ccccc2)cc1 | active
C[C@@H]1CN([C@@H](C)CO)C(=O)Cc2cc(NC(=O)CCCCCC(=O)Nc3ccccc3N)ccc2O[C@H]1CN(C)Cc1ccc(C(F)(F)F)cc1 | inactive
COc1ccccc1CNC(=O)C[C@@H]1C[C@H]2c3cc(NC(=O)c4cccnc4)ccc3O[C@H]2[C@@H](CO)O1 | inactive
